How the values were obtained:
[1] = biological target: T1, Aspartate--tRNA(Asp/Asn) ligase (Mycobacterium tuberculosis (strain ATCC 25618 / H37Rv)) (UniProt P9WFW3); experiment: Assay for Asp RNA synthetase-1 from Mycobacterium tuberculosis; type: functional; set-up: scale not given: direction of the effect not stated beside the values; conditions: 30 µM; also: in the data most compounds retested in dose-response had high values
T1 sequence (whole entry): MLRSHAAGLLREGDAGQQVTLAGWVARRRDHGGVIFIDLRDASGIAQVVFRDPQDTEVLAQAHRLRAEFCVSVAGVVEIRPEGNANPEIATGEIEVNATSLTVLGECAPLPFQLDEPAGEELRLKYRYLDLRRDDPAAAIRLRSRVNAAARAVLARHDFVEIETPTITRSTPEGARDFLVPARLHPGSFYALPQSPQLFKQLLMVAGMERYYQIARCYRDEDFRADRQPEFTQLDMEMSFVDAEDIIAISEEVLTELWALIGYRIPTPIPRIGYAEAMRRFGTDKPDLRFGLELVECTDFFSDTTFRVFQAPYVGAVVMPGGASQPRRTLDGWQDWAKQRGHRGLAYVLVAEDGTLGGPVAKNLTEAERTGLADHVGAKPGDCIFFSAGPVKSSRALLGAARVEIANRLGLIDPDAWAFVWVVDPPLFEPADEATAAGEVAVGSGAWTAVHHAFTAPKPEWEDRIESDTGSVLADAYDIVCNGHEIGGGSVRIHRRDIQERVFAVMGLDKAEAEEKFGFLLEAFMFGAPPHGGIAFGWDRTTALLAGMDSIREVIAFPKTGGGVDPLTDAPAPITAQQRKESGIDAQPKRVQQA

[2] = biological target: Shiga toxin 2 (Escherichia coli O157:H7) (UniProt P09385+P09386); experiment: E. coli 0.157:H7 Shiga Toxin SOP - stx2 screening assay; type: functional; set-up: scale not given: direction of the effect not stated beside the values; conditions: 30 µM

Structure (SMILES) | Percent Effect [1] [%] | Percent Effect [2] [%]
CC(C)NC(=O)[C@@H]1C[C@H](N)CN1C(=O)c1cc2c([nH]c1=O)CCCC2 | 2.4 | -1.55
Cc1csc(N2CCCN(C(=O)C(C(C)C)n3cncn3)CC2)n1 (stereo not drawn) | -2.24 | 15.4
Cc1ccc(N2CCCC3(COCCN(c4nccs4)C3)C2)nn1 (stereo not drawn) | -0.638 | -17.6
CCOCCN1CCCC(c2cc(C(N)=O)[nH]n2)C1 (stereo not drawn) | -2.28 | -7.08
Cc1cnc(C(=O)N2C[C@@H]3CN(CC4CCCC4)CCO[C@@H]3C2)cn1 | -4.04 | -21.5
Cc1c(C)n(Cc2ccccn2)c2nc3c(c(N)c12)CCCC3 | -2.53 | -3.33
Cc1nc2n(n1)CC(NCc1cc(Cl)c3c(c1)OCCCO3)CC2 (stereo not drawn) | 6.55 | 22.8
O=C(CCCOCc1ccccc1)N1CCCC1c1ccccn1 (stereo not drawn) | -1.14 | -0.85
CCn1ccnc1CN1CCN(CC(=O)NC(C)(C#N)C2CC2)CC1 (stereo not drawn) | -4.1 | 27.2
COc1ccc(C2=C(C)C(N3CCc4ccccc43)=NS2(=O)=O)cc1 | -2.38 | -24.6
Cn1ccnc1CN1CCN(CC(O)c2ccc(F)c(F)c2)CC1 (stereo not drawn) | 1.33 | -1.4
CNS(=O)(=O)c1ccc(C(=O)NC2CCc3nc(C)cn3C2)o1 (stereo not drawn) | -6.5 | 17.4
Cc1cc(C(N)=O)ccc1NC(=O)c1nc(N2CCCC2)ncc1Cl | 1.84 | -35.5
CN(CC(=O)N(C)C1CCCCC1)C1CCc2ccccc21 (stereo not drawn) | 0.433 | 34.7
CN(C)c1cc(C(=O)N2CCCN(Cc3cscn3)CC2)ccn1 | -2.62 | -13.1
O=C(NCCO)C1(Cc2cc(-c3ccc(F)cc3F)no2)CCOCC1 | 2.58 | 1.08
CC(=O)N1CC(=O)N(c2cnn(C)c2)CC12CCN(CC1CC1)C2 (stereo not drawn) | 4.21 | -23.2
CC1=N[C@@]2(CC[C@@H]3CN(S(=O)(=O)CC(C)C)C[C@@H]32)C(=O)N1CC(C)C | -0.749 | 9.05
O=C(c1ccn(-c2cccc(F)c2)n1)N1CCCC(n2cccn2)C1 (stereo not drawn) | -2.68 | 1.81
COc1ccc(CN2CC[C@H](NC(C)=O)[C@@H](O)CC2)c(OC)c1 | 3.53 | -14.9
CC(C)NS(=O)(=O)c1cc(C(=O)O)cc(-c2ccccc2CN(C)C)c1 | 1.25 | -13.2
Cc1nc(CN2C(=O)CC[C@@H]3[C@H]2CCN3C(=O)NC2CC2)cs1 | -0.474 | -11.4
O=C(c1csc(Br)c1)N1CCCC(n2ccnc2)C1 (stereo not drawn) | -1.27 | -53.5
CC(C)(CNC(=O)NCCOc1cccc(F)c1)C(N)=O | -1.21 | 28.8
Cc1cnn(CC2CN(CCN3CCCC3=O)CCO2)c1 (stereo not drawn) | -4.53 | 8.14
CCc1nc(C)c(C(=O)NCCN2CCN(C(C)=O)CC2)s1 | 0.0694 | -21.7
COc1c(CNC2CCN(C(=O)C3CC3)CC2)c(C(C)C)nn1C | 1.69 | 29.5
CC(C)CNC(=O)CN1C=Nc2ccccc2S1(=O)=O | 5.2 | 32.2
Cc1cc(C[C@@H]2COC[C@H]2NCc2ccccc2C(F)(F)F)on1 | 2.34 | -7.33
